What all share (parameters): species or system human, MV4-11 + K-562 + COLO205 + SK-N-BE2 + OVCAR-8
For one assay, the system named is CSK. To be noted: read-out: apparent Kd, n = 1.
For a further assay, the system named is EGFR. Conditions: read-out: apparent Kd, compound concentrations: 100 nM and 1000 nM (sheet 'Samples'), n = 1.
Another assay relates to LYN. To be noted: read-out: apparent Kd, compound concentrations: 100 nM and 1000 nM (sheet 'Samples'), n = 1.
For the next assay, the system named is MAP2K5. To be noted: read-out: apparent Kd, compound concentrations: 100 nM and 1000 nM (sheet 'Samples'), n = 1.
The next assay has as its system SRC. To be noted: read-out: apparent Kd, compound concentrations: 100 nM and 1000 nM (sheet 'Samples'), n = 1.
A further assay concerns EPHA1. Conditions: read-out: apparent Kd, n = 1.
The subject of another assay is FRK. Conditions: read-out: apparent Kd, compound concentrations: 100 nM and 1000 nM (sheet 'Samples'), n = 1.
Another assay relates to ACAD11. To be noted: read-out: apparent Kd, n = 1.
In a further assay the test system is CDK16. Conditions: read-out: apparent Kd; compound concentrations:100 nM and 1000 nM (sheet 'Samples'); n = 1.
A further assay relates to CDKL5. To be noted: read-out: apparent Kd; compound concentrations:100 nM and 1000 nM (sheet 'Samples'); n = 1.
A further assay deals with DYRK1A. Conditions: read-out: apparent Kd; compound concentrations:100 nM and 1000 nM (sheet 'Samples'); n = 1.
The subject of a further assay is FLT3. Conditions: read-out: apparent Kd, n = 1.
Another assay has as its system GSK3A. To be noted: read-out: apparent Kd; compound concentrations:100 nM and 1000 nM (sheet 'Samples'); n = 1.
A further assay deals with GSK3B. To be noted: read-out: apparent Kd; compound concentrations: 100 nM and 1000 nM (sheet 'Samples'), CATDS: 5.9931823260346899E-2; n = 1.
For the next assay, the system named is ZAK. To be noted: read-out: apparent Kd, n = 1.
In a further assay the test system is BTK. Conditions: read-out: apparent Kd; compound concentrations: 100 nM and 1000 nM (sheet 'Samples'), CATDS: 6.87410205009992E-2; n = 1.
Another assay relates to DDR1. Conditions: read-out: apparent Kd, compound concentrations: 100 nM and 1000 nM (sheet 'Samples'), n = 1.
Another assay has as its system ACVR1B. To be noted: read-out: apparent Kd, compound concentrations: 100 nM and 1000 nM (sheet 'Samples'), n = 1.
A further assay concerns ACVR1. Conditions: read-out: apparent Kd; compound concentrations: 100 nM and 1000 nM (sheet 'Samples'), CATDS: 2.7247604336379499E-2; n = 1.
[1] abbreviates: compound concentrations:100 nM and 1000 nM (sheet 'Samples').

Where two headings read alike, the source gives them in different places.

With `N#Cc1cnc2cc(-c3cnc(CNCCN4CCOCC4)s3)ccc2c1Nc1ccc(Oc2ccccc2)cc1` [GW664114X], the potency estimated from few doses in the assay on CSK (compound concentrations: 100 nM and 1000 nM (sheet 'Samples'), CATDS: 6.7492290868603394E-2) is 448 nM; in the assay with EGFR (CATDS: 4.1929469071091803E-2), 2090 nM; in the assay with LYN (CATDS: 6.1309680787230501E-2), 562 nM; in the assay with MAP2K5 (CATDS: 9.4704147517168505E-2), 230 nM; in the assay on SRC (CATDS: 8.2949353782893101E-2), 293 nM.
Turning to `Cc1ccc(O)cc1Nc1ccnc2ccc(C(C)(C)C)cc12` [GW856805X], the potency estimated from few doses in the assay on EPHA1 (compound concentrations: 100 nM and 1000 nM (sheet 'Samples'), CATDS: 0.48562635988047498) was 1.03 nM; with FRK (CATDS: 5.5452484233419301E-2), 44.2 nM.
As for `COc1cc2ncn(-c3cc(OCc4ccncc4)c(C(N)=O)s3)c2cc1OC` [GSK336313A], in the assay with ACAD11 (setting [1]), the potency estimated from few doses was 1400 nM.
For the molecule `N#Cc1cccc(Nc2nccc(-c3cnn4ncccc34)n2)c1` [GW778894X], the potency estimated from few doses in the assay on ACAD11 (setting [1]) is 228 nM; with CDK16, 13 nM; in the assay with CDKL5 it was 6.82 nM; in the assay on DYRK1A, 35.9 nM; with FLT3 (setting [1]) it was 137 nM; with GSK3A, 28.3 nM. The potency estimated from few doses in the assay with GSK3B was 21.2 nM.
In the case of `CN1CCN(Cc2ccc(-c3ccc4c(Nc5ccc(Oc6ccccn6)cc5)ccnc4c3)o2)CC1` [GW567140X], the potency estimated from few doses in the assay on EGFR (CATDS: 3.6910458353503803E-2) is 1180 nM; in the assay on EPHA1 (compound concentrations: 100 nM and 1000 nM (sheet 'Samples'), CATDS: 4.2699834629257603E-2), 760 nM; in the assay on FLT3 (compound concentrations: 100 nM and 1000 nM (sheet 'Samples'), CATDS: 5.7646545219248203E-2), 368 nM; with FRK (CATDS: 3.6217931786021701E-2), 1260 nM; with LYN (CATDS: 3.5611600643533602E-2) it was 1330 nM; with MAP2K5 (CATDS: 0.16913978514831801), 58.2 nM. Also, the potency estimated from few doses with SRC (CATDS: 4.7577990075445997E-2) is 573 nM.
For the molecule `c1ccc(Oc2ccc(Nc3ccnc4cc(-c5ccc(CN6CCCCC6)o5)ccc34)cc2)nc1` [GW567143X], the potency estimated from few doses was 315 nM in the assay on EPHA1 (compound concentrations: 100 nM and 1000 nM (sheet 'Samples'), CATDS: 6.2167566437911E-2); 60.9 nM in the assay with FLT3 (compound concentrations: 100 nM and 1000 nM (sheet 'Samples'), CATDS: 0.15169843184363399); 1100 nM in the assay on FRK (CATDS: 3.9738345055864897E-2); 956 nM in the assay on LYN (CATDS: 4.1336056970238899E-2); 108 nM in the assay with MAP2K5 (CATDS: 0.10658346724576); 464 nM with SRC (CATDS: 5.3011588623511699E-2). Moreover, the potency estimated from few doses with ZAK (compound concentrations: 100 nM and 1000 nM (sheet 'Samples'), CATDS: 3.3669776805855603E-2) is 2210 nM.
On to `CS(=O)(=O)Cc1ccc(Nc2nccc(-c3c(-c4cccc(NC(=O)c5c(F)cccc5F)c4)nn4ccccc34)n2)cc1` [GSK323543A], for which the potency estimated from few doses in the assay with BTK was 1140 nM; with DDR1 (CATDS: 5.7176748718511097E-2), 1930 nM; with EGFR (CATDS: 5.5544990287731598E-2), 2130 nM; in the assay with LYN (CATDS: 6.3006631754301101E-2) it was 1440 nM.
For `O=S(=O)(CCOCc1ccc(-c2ccc3ncnc(Nc4ccc(OCc5cccc(F)c5)c(Cl)c4)c3c2)o1)c1ccccc1` [GW615311X], the potency estimated from few doses in the assay with ACAD11 (compound concentrations: 100 nM and 1000 nM (sheet 'Samples'), CATDS: 2.2498747845654098E-2) was 2280 nM; with ACVR1B (CATDS: 3.6359113991721197E-2) it was 818 nM; in the assay with ACVR1, 1430 nM; with CSK (compound concentrations: 100 nM and 1000 nM (sheet 'Samples'), CATDS: 2.6624527430589399E-2), 1510 nM; in the assay on EGFR (CATDS: 3.2602064025644098E-2) it was 997 nM; with FRK (CATDS: 2.9445586686104801E-2), 1220 nM. The potency estimated from few doses with SRC (CATDS: 2.9038399213399499E-2) was 1250 nM.
Regarding `O=S(=O)(c1ccc(-c2ccnc3[nH]ccc23)cc1)N1CCCC1` [GSK846226A], the potency estimated from few doses in the assay on ACAD11 (setting [1]) was 693 nM.
For `CC(C)c1nc(-c2ccc(F)c(NS(=O)(=O)c3c(F)cccc3F)c2)c(-c2ccnc(Nc3ccc(N4CCOCC4)nc3)n2)s1` [GSK1804250A], the potency estimated from few doses in the assay on CDK16 was 1890 nM; in the assay with CDKL5, 984 nM; in the assay on CSK (setting [1]), 442 nM; in the assay with EPHA1 (setting [1]) it was 548 nM; in the assay with ZAK (setting [1]) it was 1410 nM.
As for `COc1ccc(-c2nc3n(c2-c2ccncc2)CCC3)cc1.COc1ccc(-c2nc3n(c2-c2ccncc2)CCC3)cc1.O=S(=O)(O)O.O=S(=O)(O)O` [SKF-104493-B2], the potency estimated from few doses in the assay with ACAD11 (compound concentrations: 100 nM and 1000 nM (sheet 'Samples'), CATDS: 0.103649602140053) is 2100 nM; in the assay with ACVR1B (CATDS: 0.14344642008730599), 1030 nM.
Turning to `CN1CCN(Cc2ccc(NC(=O)Nc3ccc(N(C)c4ccnc(Nc5ccc(CS(C)(=O)=O)cc5)n4)cc3)cc2)CC1.Cl` [GW827654A], the potency estimated from few doses in the assay on DDR1 (CATDS: 9.0540797508364801E-2) was 147 nM; in the assay on FLT3 (compound concentrations: 100 nM and 1000 nM (sheet 'Samples'), CATDS: 0.105116266606525), 112 nM.

The record behind these values is article PMC11062922 (Nature Chemical Biology, 2023).
